# Screening data deposited in PubChem BioAssay by National Center for Advancing Translational Sciences (NCATS).
# G9a block: G9a (human) methyltransferase inhibition | Potency, µM (doses to about 102 µM), for inactives: top-dose activity, negative = inhibition, actives largely listed as inhibitors | 350,000 compounds, 8.8% hits | G9a H3K9 monomethylation, AlphaScreen, 2 h | Q96KQ7 | AID 504332; note: % is set by controls: 0 for no effect and ±100 for the full control effect; nearly all actives have a fitted effect of over 75% in size
#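 Using a bead-based AlphaScreen, monomethylated H3K9 product from 2 h room-temperature reactions (G9a 20 nM, peptide 500 nM, SAM 20 uM) was detected with 0.5 ug/mL rabbit anti-H3K9me1 antibody.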
# GLS inhibitor: inhibitors of human glutaminase (GLS) | Potency, µM (top dose mostly 45.5 µM), for inactives: at the top dose activity change, negative = inhibition, most hits filed as inhibitors | AID 624170 | GLS enzymatic activity, qHTS titration | 410,000 compounds, 0.21% hits | O94925; note: % is set by controls: 0 for no effect and ±100 for the full control effect
#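 Compounds were pin-transferred onto hKGA, after which L-glutamine (1 mM solution) and a detection mix of glutamate oxidase, HRP and Amplex Red were added. Initial and 30 min RT fluorescence reads were collected.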
# JMJD2A Tudor: JMJD2A Tudor domain (human) inhibition | 390,000 compounds, 4.4% hits | AlphaScreen JMJD2A-Tudor / H3K4me3 peptide binding | Potency, µM (series often up to 114 µM), for the others: at the top dose activity change, negative = inhibition, usual class: inhibitors; note: % is set by controls: 0 for no effect and ±100 for the full control effect; nearly all actives have a fitted effect of over 50% in size
# HP1b chromo inh: blocks HP1-beta chromodomain binding to methylated histone tails; AlphaScreen HP1-beta / biotin-H3K9me3 peptide binding; Potency, µM (doses to about 114 µM), inactives show top-dose activity change, negative = inhibition, usual class: inhibitors; 390,000 compounds, 0.56% hits; AID 540317; note: nearly all actives have a fitted effect of over 70% in size
#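 Compound inhibition of the preformed complex between 50 nM HP1-beta and 50 nM biotinylated H3K9me3 peptide was read by AlphaScreen. Buffer was PBS pH 7.4 with 0.01% Tween-20. Incubations ran 30 min at room temperature, with 10 ug/mL donor/acceptor beads.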
# L3MBTL1 block: inhibitors of human L3MBTL1 | AlphaScreen L3MBTL1–H3K9me1 peptide binding | Potency, µM (titrated, usually from 57.1 µM), for the others: at the highest dose activity, negative = inhibition, actives largely listed as inhibitors | 230,000 compounds, 0.66% hits; note: % is set by controls: 0 for no effect and ±100 for the full control effect; nearly all actives have a fitted effect of over 60% in size
#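 Read-out is AlphaScreen signal from streptavidin donor and nickel chelate acceptor beads (10 ug/mL final each) bridging L3MBTL1 (50 nM) and biotinylated K9-monomethylated H3(1-15) peptide (75 nM), after 30 min compound exposure at room temperature.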
# BAZ2B inh: inhibitors of human BAZ2B bromodomain; Q9UIF8; AlphaScreen BAZ2B-H3K14Ac peptide displacement; Potency, µM (top dose mostly 114 µM), inactives show at the top dose activity change, negative = inhibition, hits mostly inhibitors; 360,000 compounds, 4.4% hits; note: % is set by controls: 0 for no effect and ±100 for the full control effect; nearly all actives have a fitted effect of over 60% in size
#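 BAZ2B (50 nM) with biotin-H3(5-23)K14Ac peptide (50 nM) in PBS pH 7.4, 0.01% Tween-20, preformed 30 min, then compound 30 min at room temperature; top concentration 110uM. AlphaScreen streptavidin donor/nickel chelate acceptor beads (10 ug/mL final), 20 min dark, signal read.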
# * hit, by the source's call; ? = inconclusive; · = no result given; [ ] = remark or other dose. A selection: hits, their analogues and other compounds. The true share with any hit is near 10%. Calls come from the whole dose curve; as a rule, active = well fitted curve in the direction sought with a large enough effect; inconclusive = small, poorly fitted or top-dose-only effect, or another doubt; inactive = no such curve, though single readings can be large; an effect the other way counts as inactive or inconclusive. Potency is the fitted concentration of half-maximal effect.
SMILES,G9a block,GLS inhibitor,JMJD2A Tudor,HP1b chromo inh,L3MBTL1 block,BAZ2B inh
O=c1c2cccnc2n(Cc2ccccc2F)c(=O)n1Cc1ccccc1Cl,1%[59 µM],-12%,-11%,36%,·,4%
Cc1ccccc1N(CC(=O)N/N=C/c1cc(Br)c(C)o1)S(C)(=O)=O,?,19%,-24%,-9%,-5%,?
CC(/C=N/n1c(-c2ccncc2)n[nH]c1=S)=C\c1ccco1,·,?,5µM*,-5%,·,?
CC(C)c1c(O)c(-c2cc3c(c(C(C)C)c2O)CCC2C(C)(C)CCC[C@@]32C)cc2c1CCC1C(C)(C)CCC[C@@]21C (stereo partly specified),1%[2.33 µM],·,·,·,·,·
Cc1nn(CC(=O)N2CCN(c3ccccc3)CC2)c(=O)c2cc3sccc3n12,11%[59 µM],3%,-7%,41%,·,-4%
O=C(CN1C(=O)COc2ccc(S(=O)(=O)N3CCCC3)cc21)N1CCN(c2cccc(C(F)(F)F)c2)CC1,-1%[59 µM],7%,-21%,26%,·,-7%
Nc1ccc2oc(Cc3ccc(Cl)cc3)nc2c1,13µM*,3%,?,-19%,·,-37%
Cc1cccc(CNC(=O)CSCc2cnn(-c3ccccc3)c2-n2cccc2)c1,7%[59 µM],-8%,-5%,9%,·,1%
Cc1cccc(-n2cc(-c3ccccc3)c3c(NC(C)C)ncnc32)c1,-28%[59 µM],-4%,-22%,18%,·,-23%
COc1ccc(Nc2cc(C(=O)NCCCN3CCN(C)CC3)c3ccccc3n2)cc1OC,3.5µM*,14%,-22%,-9%,-4%,-32%
O=C(c1ccco1)N1CCN(S(=O)(=O)c2ccc(Br)cc2)CC1,12%,0%,5%,42%,·,-1%
Cc1sc(NC(=O)C2=COCCO2)nc1-c1ccc(F)cc1,79µM*,3%,-8%,-7%,-4%,-7%
O=C(COC(=O)/C=C/c1cccc([N+](=O)[O-])c1)NCc1ccco1,10%,-2%,-23%,12%,-13%,71µM*
COc1cc(/C=C(\C#N)C(=O)c2ccc(O)c(O)c2)cc(I)c1O,2.2µM*,13%,8.9µM*,8.9µM*,0.32µM*,40µM*
Cc1nc2ncnn2c(N2CCN(C(=O)Cc3cccs3)CC2)c1C,-25%[59 µM],-3%,?,-13%,·,50µM*
O=C(COC(=O)/C=C/c1ccco1)NCc1ccc(Cl)cc1,7.9µM*,-8%,-5%,22%,-5%,-5%
CCOC(=O)c1[nH]c(C)c(C(=O)O)c1C,-10%,·,·,·,·,0%
Cc1ccc(-n2ncc(C(=O)NCCc3c[nH]c4ccccc34)c2C2CCN(C(=O)OC(C)(C)C)CC2)cc1C,-65%[59 µM],-13%,?,3%,·,-37%
O=C(CN1CCC(n2nnc3cc(F)ccc32)CC1)NCc1ccco1,?,1%,-23%,12%,-19%,79µM*
Fc1cc(F)c2ncc3c(-c4ccccc4)nn(-c4cccc(Cl)c4)c3c2c1,-1%[59 µM],5%,-22%,4%,·,·
Cc1nn(CCc2n[nH]c(=S)n2-c2ccc(F)c(Cl)c2)c(C)c1[N+](=O)[O-],?,-3%,-23%,9%,-1%,-6%
CCOC(=O)c1c(NC(=O)c2ccccc2C(=O)O)sc2c1CCCC2,4%,-8%,-17%,18%,-2%,-2%
CCC1Sc2ccc(S(=O)(=O)CCC(=O)Nc3cccc(Br)c3)cc2NC1=O (stereo unspecified),-6%[59 µM],0%,25µM*,?,·,?
O=c1c(C(c2ccc(O)cc2)c2c(O)nc3n(c2=O)CCS3)c(O)nc2n1CCS2,?,39%,45µM*,8%,3%,?
Oc1cc2ccccc2cc1-c1n[nH]c(=S)o1,4µM*,23%,-23%,6%,-7%,?
SMILES,G9a block,GLS inhibitor,JMJD2A Tudor,HP1b chromo inh,L3MBTL1 block,BAZ2B inh
Cc1nc(SCC(=O)NC2(C#N)CCCC2)n(CC(C)C)c1C,40µM*,0%,-14%,19%,-7%,-2%
O=C(COC(=O)c1ccccc1OC(F)F)Nc1ccc(N2CCCCC2)cc1,7.9µM*,4%,-23%,5%,-1%,-6%
COc1ccc(CNC(=O)CN(C(=O)c2ccc(CN3CCOCC3)o2)C2CCCC2)cc1,3.5µM*,3%,-10%,30%,-1%,-3%
O=C(NCCCO)c1ccc2nc(-c3ccco3)c(-c3ccco3)nc2c1,7.1µM*,-19%,50µM*,?,28µM*,50µM*
COc1ccc(-c2cnc(SCC(=O)Nc3cc(C)on3)n2Cc2ccco2)cc1,?,26%,50µM*,?,-20%,45µM*
CCS(=O)(=O)C1=NN2C(=N)/C(=C\c3ccc(SCc4ccco4)o3)C(=O)N=C2S1,13µM*,?,32µM*,?,32µM*,50µM*
CCCCNC(=O)c1ccc2nc(-c3ccco3)c(-c3ccco3)nc2c1,7.9µM*,-1%,25µM*,?,32µM*,50µM*
COCCCNc1nc(NCc2ccccc2OC)c2cnn(C)c2n1,48%[59 µM],3%,-24%,35%,·,3%
O=C(CN1CCN(Cc2ccc(Cl)cc2)CC1)N/N=C/c1cccc(F)c1,·,6%,-4%,16%,3%,-12%
C/C(=N/NS(=O)(=O)c1ccc(C)cc1)[C@H]1C[C@@H]1c1ccccc1,13µM*,-3%,4%,43%,5%,1%
O=C(c1ccc(C(F)(F)F)cc1)N1CCC(c2noc(-c3ccc(S(=O)(=O)N4CCCC4)cc3)n2)CC1,0%[59 µM],-8%,-15%,33%,·,-12%
Cn1c(=O)n(C/C=C/c2ccccc2)c(=O)c2c1nc1n2CCN1c1ccccc1,5%[59 µM],5%,-26%,43%,·,-21%
O=S(=O)(Nc1cc(S(=O)(=O)N2CCCC2)ccc1O)c1ccc(Cl)s1,56µM*,23%,-10%,6%,5%,-26%
CN(C)c1ccc2c(c1)Sc1cc(N(C)C)ccc1N2C(=O)c1ccccc1,10µM*,-12%,14µM*,13µM*,?,8.9µM*
Cc1ncc(COC(=O)C(C)C)c2cc(C(=O)Nc3ccccc3C(F)(F)F)c(=O)oc12,35%[59 µM],-9%,-5%,57%,·,8%
O=[N+]([O-])c1cc(Cc2ccccc2)cc(C=Nc2ccc(N3CCOCC3)cc2)c1O,-14%[59 µM],?,56µM*,?,-13%,40µM*
CCN1CCc2nc(N)sc2C1,13µM*,30%,3%,-20%,2%,-15%
COc1ccc(C2=CC(c3ccccc3Cl)n3nc(-c4ccc(C)cc4)nc3N2)cc1 (stereo unspecified),?,-6%,?,-11%,·,11µM*
O=c1c(CCc2ccccc2)nc2cnc(N3CCNCC3)nc2n1-c1ccccc1,-3%[0.501 µM],·,·,·,·,·
CC(=O)Nc1ccc(-n2c(=O)c3ccccc3c3ccccc3c2=O)cc1,-38%,4%,-3%,26%,5%,-1%
CC(C)(C)C1CCc2c(sc(NC(=O)c3cc4ccccc4c(=O)o3)c2C(N)=O)C1 (stereo unspecified),10µM*,-6%,-3%,8%,·,4%[57.1 µM]
